# Compounds with a hit are over-represented: about 7.5% of the library has one in this group of screens.
# Rab9 prom act: Rab9 promoter activation; Huh7 Rab9 promoter-luciferase reporter, luminescence, 24 h; Potency, µM (highest dose often 9.22 µM), without a hit: at the top dose activation, negative = inhibition, most hits filed as activators; hit rate 2.8% among 320,000; further: % of control where 0% means no effect; nearly all actives have a fitted effect of over 60% in size
#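 Quantitative HTS format; Huh7 Rab9-luciferase reporter cells (1500/well) receive compound 2 h post-plating, incubate 24 h at 37 °C, then get luciferase reagent for 10 min before luminescence reading.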
# ELG1 genotox: induces genotoxicity in HEK293T cells with luciferase-tagged ELG1 | Potency, µM (top dose mostly 46 µM), for inactives: at the highest dose activity change, positive = activation, most hits filed as activators | hit rate 1.3% among 330,000 | AID 504466 | HEK293T ELG1-luciferase reporter, luminescence, 16 h; further: % of control where 0% means no effect; nearly all actives have a fitted effect of over 60% in size
#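 Quantitative HTS format in 1536-well plates. HEK293T ELG1-luciferase reporter cells receive test compound and are incubated 16 hr at 37 °C, 5% CO2; ONE-Glo added, 30 min room temperature, then luminescence read.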
# FLuc counter: counter-screen for miR-21 project: firefly luciferase inhibitors or activators; P08659; purified FLuc, Km substrates, luminescence inhibition; Potency, µM (doses to about 57.5 µM), for the others: top-dose activity change, negative = inhibition, usual class: inhibitors; hit rate 6.9% among 360,000; AID 588342;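 further: plate controls were vehicle for no effect and reference inhibitor for full effect; nearly all actives have a fitted effect of over 55% in size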
# Target sequence (P08659 whole entry, looked up): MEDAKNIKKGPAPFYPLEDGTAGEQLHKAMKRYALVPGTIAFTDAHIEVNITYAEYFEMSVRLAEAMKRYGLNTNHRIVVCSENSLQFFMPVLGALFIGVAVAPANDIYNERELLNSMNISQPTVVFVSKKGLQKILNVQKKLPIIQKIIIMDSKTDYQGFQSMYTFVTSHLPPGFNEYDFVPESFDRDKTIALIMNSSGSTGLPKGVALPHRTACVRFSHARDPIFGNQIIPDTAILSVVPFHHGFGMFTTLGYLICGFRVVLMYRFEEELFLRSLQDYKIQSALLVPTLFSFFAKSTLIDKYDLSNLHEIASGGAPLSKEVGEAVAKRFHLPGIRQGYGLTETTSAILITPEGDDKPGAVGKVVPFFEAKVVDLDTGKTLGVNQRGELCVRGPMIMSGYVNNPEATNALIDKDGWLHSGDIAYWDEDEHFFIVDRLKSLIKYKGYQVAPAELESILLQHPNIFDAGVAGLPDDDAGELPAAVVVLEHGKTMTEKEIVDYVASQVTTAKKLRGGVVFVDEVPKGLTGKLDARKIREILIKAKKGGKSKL
#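 Purified P. pyralis luciferase, 10 nM final, with Km-level 10 uM D-luciferin and 10 uM ATP in 50 mM Tris acetate pH 7.5, 10 mM Mg acetate, 0.01% Tween-20, 0.05% BSA; 6-point qHTS titration about 60 µM downward; luminescence read.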
# NPC1 prom act: activates the NPC1 promoter; Huh7 NPC1 promoter luciferase reporter, 24 h; Potency, µM (series often up to 9.22 µM), for inactives: top-dose activation, hits mostly activators; hit rate 2.4% among 320,000; further: % of control where 0% means no effect; nearly all actives have a fitted effect of over 60% in size
#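 Luminescence read-out of NPC1 promoter-driven luciferase in stably transfected Huh7 cells; compounds delivered in DMSO and left 24 h at 37C, 5% CO2, qHTS titration format.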
# SMN2 splice enh: increases expression of the SMN2 splice variant. HEK293 SMN2-luciferase splicing reporter, luminescence, 30-36 h. Potency, µM (highest dose often 46.1 µM), for inactives: at the top dose activity change, positive = activation, usual class: activators. hit rate 2.8% among 210,000. AID 1458; further: % of control where 0% means no effect; nearly all actives have a fitted effect of over 55% in size
#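 qHTS luciferase splicing reporter: luminescence rises when SMN2 exon 7 is included in transfected HEK293 cells. Compound exposure lasted 30-36 h at 37C, with 4.5 mM final sodium butyrate as control, followed by a ONE-Glo read.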
# Numbers without * were called inactive; ? = inconclusive; . = no result shown; [ ] = dose if it differs, or a comment. The call rests on the fitted dose curve; in most records, active means well fitted curve in the direction sought with a large enough effect; inconclusive means small, poorly fitted or top-dose-only effect, or another doubt; inactive means no such curve, though single readings can be large; an effect the other way counts as inactive or inconclusive. Potency means the concentration at half of the fitted maximal effect.
SMILES,Rab9 prom act,ELG1 genotox,FLuc counter,NPC1 prom act,SMN2 splice enh
CCC(CC)c1nnc(NC(=O)c2cccnc2SC)s1,-3%,0%,-19%,-1%,10%
O=C(O)CCCc1ccc2ccccc2c1,.,.,.,.,-3%[9.22 µM]
CCc1noc(C)c1C(=O)N1CCN(S(=O)(=O)c2ccc(Cl)s2)CC1,2%,16%,4%,0%,.
COc1cc(/C=N/N(c2ccccc2)c2ccccc2)ccc1O,-1%,1%,19µM*,-1%,.
O=C(Nc1ccccc1)NN(C(=O)CCl)c1ccccc1,-23%,-24%,-3%,-26%,.
O=C(NCc1ccccc1)c1ccc(CSc2nc3cccnc3n2Cc2cccc(F)c2)cc1,.,.,-4%,.,.
CCCCOc1ccc(-c2nnc(-c3cc[n+](C)cc3)o2)cc1,-3%,-2%,-1%,2%,.
CCc1nnc(NC(=O)c2nc(SCc3ccc(F)cc3)ncc2Cl)s1,.,.,12µM*,.,2%
O=C(CSc1nnc(-c2ccco2)o1)c1ccc[nH]1,2.2µM*,?,?,?,18µM*
C/C(=N\Nc1ccc(C(=O)O)cc1)c1ccc(Cl)s1,0.28µM*,8%,0.95µM*,0.4µM*,.
Cc1nnc(NCc2ccco2)s1,-1%,4%,-1%,7%,8%
COc1ccccc1C(=O)Nc1nnc(SCC(=O)Nc2ccc3c(c2)oc2ccccc23)s1,2.8µM*,?,1.9µM*,4µM*,22µM*
COc1ccc(NC(=O)c2cc([N+](=O)[O-])ccc2O)cc1,0.0003µM*,?,0.13µM*,0.002µM*,.
O=C(N1CCCC1)N1CCN(c2ncnc3c(-c4ccc(Cl)cc4)nsc23)CC1,11%,?,17µM*,22%,?
Cc1cccc(C)c1NC(=O)COC(=O)c1ccc2c(c1)OCO2,-4%,12%,0%,-2%,4%
COc1cc2c(cc1NC(=O)COc1ccccc1OC)oc1ccccc12,-4%,?,3%,13%,6%
COc1ccc(OC)c(NC(=O)Cn2c(=O)n(CC3CCCO3)c(=O)c3cc(OC)c(OC)cc32)c1 (configuration not stated),-2%,1%,-2%,-3%,-15%
COc1ccc2nc(SCC(=O)Nc3ccc4[nH]c(=O)[nH]c4c3)[nH]c2c1,-2%,-2%,15µM*,1%,.
Cc1cccc(N2CC(C)Cn3c2nc2c3c(=O)n(CC(=O)O)c(=O)n2C)c1 (configuration not stated),.,.,-8%,.,-5%
CN(C)S(=O)(=O)c1cccc(NC(=S)N/N=C/C2CC=CCC2)c1 (configuration not stated),-3%,0%,?,-1%,6%
O=C(c1cccs1)c1coc2ccc(O)cc12,16%,?,?,-1%,-7%
Cc1ccc(/C=N/NC(=O)c2cccs2)cc1[N+](=O)[O-],?,9%,7.6µM*,?,?
CCCOC(=O)c1ccc(NC(=O)/C=C/c2cccs2)cc1,2%,5%,24µM*,-1%,-25%
COCCCNC(=O)Cn1cc(/C=C(\C#N)C(=O)NC2CC2)c2ccccc21,2%,-2%,-1%,-1%,.
O=C(/C=C/c1ccccc1)NCCc1ccccc1,29%,21µM*,19µM*,-4%,.
SMILES,Rab9 prom act,ELG1 genotox,FLuc counter,NPC1 prom act,SMN2 splice enh
O=C(N/N=C/c1ccncc1)c1cc2ccccc2cc1O,12%,?,7.6µM*,0%,.
Cc1ccc(Nc2c([N+](=O)[O-])c(=O)n(C)c3ccccc23)cc1C,-5%,-3%,?,1%,-23%
CC1CCN(c2ccc(C(=O)NCCc3ccccc3)cn2)CC1,?,15%,24µM*,?,?
COC(=O)c1cccc(NC(=O)Nc2ccc(Cl)cc2)c1,3.2µM*,-1%,2.7µM*,2.2µM*,.
COCc1cc(=O)n2[nH]c(-c3cccc(Br)c3)cc2n1,22%,11µM*,?,29%,?
O=C1c2ccccc2[C@@H]2C[C@@H](O)[C@H](Nc3ccccc3-c3ccccc3)CCN12,.,0%,.,.,.
Cc1ccc(CN2C(=O)N/C(=C\c3ccc(-c4ccc(C(=O)O)cc4C)o3)C2=O)cc1,-6%,-2%,1%,-1%,.
CC(=O)c1ccc(Nc2nc(-c3cccnc3)cs2)cc1,21%,?,?,4%,.
